From PubChem BioAssay (NCATS) come the findings set out here.

Assay [1] can be described thus: AP1 Signaling Pathway (AID 357).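 Also: ME-180 reporter cells stimulated with EGF at its EC50 level; % is scaled to controls: 0 for no effect and ±100 for the full control effect.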 Particulars: ME-180 AP-1-bla reporter, EGF-induced, beta-lactamase ratio, 5 h. The gist of the method:
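AP-1-bla ME-180 cells, Opti-MEM + 0.5% dialyzed FBS, plated overnight 37 °C. Cpd titration + EC50 EGF, 5 h 37 °C. CCF4 2.5 h RT; ex 405, em 460/530 ratio → %activity, AC50.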

The target in assay [2] is Cytochrome P450 1A2 (Homo sapiens) (UniProt P05177). Put plainly: p450-cyp1a2 (AID 410; calls by dose curve; also: potency is read from the fitted curve at half-maximal effect;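 as to activity change, negative = inhibition: -100% = full effect of reference inhibitor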). As to conditions: recombinant CYP1A2, luciferin-ME demethylation, luminescence; series mostly up to 57 µM. The gist of the method: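 Luminescent readout of luciferin formed from Luciferin-ME by human CYP1A2; data normalized against complete inhibition by 57 uM furafylline. Enzyme 20nM, substrate 100uM at Km, 100mM KPO4 buffer, 60 min reaction at room temperature.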
Chain of Cytochrome P450 1A2 (Homo sapiens) (P05177 whole entry, looked up): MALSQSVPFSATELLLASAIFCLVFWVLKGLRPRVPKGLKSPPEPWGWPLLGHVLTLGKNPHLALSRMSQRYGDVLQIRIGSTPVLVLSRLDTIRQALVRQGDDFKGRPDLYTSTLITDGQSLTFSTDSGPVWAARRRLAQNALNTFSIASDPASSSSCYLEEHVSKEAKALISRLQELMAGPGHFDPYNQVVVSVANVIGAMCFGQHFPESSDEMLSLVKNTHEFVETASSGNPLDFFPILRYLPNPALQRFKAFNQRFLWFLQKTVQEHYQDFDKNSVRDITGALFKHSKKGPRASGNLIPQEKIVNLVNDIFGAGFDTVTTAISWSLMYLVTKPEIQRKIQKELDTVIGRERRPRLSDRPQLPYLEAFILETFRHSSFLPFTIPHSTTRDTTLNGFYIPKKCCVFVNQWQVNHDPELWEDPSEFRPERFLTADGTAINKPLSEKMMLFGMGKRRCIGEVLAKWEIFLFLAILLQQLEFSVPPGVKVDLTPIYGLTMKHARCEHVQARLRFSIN

Assay [3] in a line: NFAT Signaling Pathway (AID 444).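 Also: carbachol stimulus at about its EC50 of 1 µM final; % is scaled to controls: 0 for no effect and ±100 for the full control effect.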 Particulars: Jurkat NFAT-bla M1, carbachol, beta-lactamase ratio, 5 h. A digest of the protocol:
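Jurkat cells with NFAT-driven β-lactamase reporter and co-expressed M1 receptor, stimulated with carbachol (final 1 uM, ~EC50), compound titration, 5 h at 37 °C. CCF4 loaded 1 h at RT; 460/530 nm ratio gave %activity and AC50.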

Assay [4] in a line: Stat Signaling Pathway (AID 446).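 Also: ME-180 cervical cancer cells given 40 pM IL-6 alongside compound; SIE-controlled beta-lactamase reporter measured as 460/530 nm FRET emission ratio; % is scaled to controls: 0 for no effect and ±100 for the full control effect.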 Particulars: ME-180 (cervical carcinoma) SIE beta-lactamase reporter, IL-6 stimulated, 5 h; series mostly up to 17.2 µM. A digest of the protocol: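 IL-6/STAT signaling read in ME-180 cells via an SIE beta-lactamase reporter. Stimulus was 40 pM IL-6 (its AC50) for 5 hrs, so both activation and inhibition register.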
Assay [5] deals with Glucocorticoid receptor (Homo sapiens) (UniProt P04150). Put plainly: GR-EFC Redistribution (AID 451; calls by dose curve; also: potency is read from the fitted curve at half-maximal effect). Particulars: CHO-K1 GR-EFC translocation, beta-gal luminescence, 2 h. The gist of the method: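 CHO-K1 cells expressing nuclear EA and GR-ED fragments of b-gal; compounds titrated up to 46 uM final, 2 h at 37 C. GR nuclear translocation read as complemented b-gal luminescence after 1 h RT detection.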
Chain of Glucocorticoid receptor (Homo sapiens) (P04150 whole entry, looked up, the tested form may be a part): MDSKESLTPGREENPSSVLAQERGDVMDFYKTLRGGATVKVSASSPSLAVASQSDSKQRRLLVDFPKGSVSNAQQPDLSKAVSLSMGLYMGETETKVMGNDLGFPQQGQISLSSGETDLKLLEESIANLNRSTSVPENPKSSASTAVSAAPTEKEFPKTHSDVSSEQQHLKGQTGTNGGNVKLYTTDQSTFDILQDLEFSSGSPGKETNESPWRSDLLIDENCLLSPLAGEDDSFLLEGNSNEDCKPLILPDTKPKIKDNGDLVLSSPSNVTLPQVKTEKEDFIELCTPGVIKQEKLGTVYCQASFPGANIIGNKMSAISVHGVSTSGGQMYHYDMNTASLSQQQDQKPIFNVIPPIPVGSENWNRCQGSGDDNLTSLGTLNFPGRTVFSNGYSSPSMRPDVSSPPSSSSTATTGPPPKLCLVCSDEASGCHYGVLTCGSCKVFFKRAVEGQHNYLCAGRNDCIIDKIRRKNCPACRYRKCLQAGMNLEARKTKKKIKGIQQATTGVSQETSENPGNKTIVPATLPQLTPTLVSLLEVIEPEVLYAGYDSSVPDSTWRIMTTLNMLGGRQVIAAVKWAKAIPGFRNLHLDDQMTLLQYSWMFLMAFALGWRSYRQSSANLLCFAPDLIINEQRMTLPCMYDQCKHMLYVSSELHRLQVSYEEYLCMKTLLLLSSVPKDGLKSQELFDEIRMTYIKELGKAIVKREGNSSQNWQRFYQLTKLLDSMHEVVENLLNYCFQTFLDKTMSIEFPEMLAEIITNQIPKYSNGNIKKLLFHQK

In assay [6] the target is Mitogen-activated protein kinase 10 (Mus musculus) (UniProt Q61831). Put plainly: JNK3 AlphaScreen Assay (AID 530).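 Also: kinase came from lysate of stimulated human HepG2 cells; signal reports phosphorylation of biotinylated GST-cJun 1-79 at Ser73 with 10 µM ATP; % is scaled to controls: 0 for no effect and ±100 for the full control effect.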 As to conditions: JNK3 lysate, c-Jun phosphorylation; series mostly up to 57.1 µM. The gist of the method: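 Pre-activated (IL-1β/TNFα) JNK3 in HepG2 lysates phosphorylates biotin-GST-cJun(1-79), 10 uM ATP; anti-phospho-cJun(Ser73) AlphaScreen read at room temperature, pH 7.6 Tris buffer. Compounds pre-incubated 15 min as titrations.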
For orientation: Bead proximity is the source of the signal in Alpha formats.

Assay [7] deals with Glucocorticoid receptor (Homo sapiens) (UniProt P04150). Nature of the assay: GR-GFP Redistribution (AID 450;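 active = compounds whose dose series gives a full or clear partial fitted curve of increased nuclear translocation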; also: potency is read from the fitted curve at half-maximal effect). Particulars: U2OS GR-GFP nuclear translocation, laser cytometry, 2 h.
The nature of assay [8]: Cell Viability - BJ (AID 421; calls by dose curve;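 also: potency is read from the fitted curve at half-maximal effect; cells exposed to compound for 40 hours at 37 °C before readout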). As to conditions: BJ fibroblast viability, qHTS. A digest of the protocol: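 Quantitative HTS: ATP depletion in BJ cells after 40 hr compound exposure in complete culture medium, detected with CellTiter-Glo; AC50 from standard Hill fits.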
A general note: qHTS replaces the single test concentration by a dilution series.

Assay [9] can be described thus: Cell Viability - Jurkat (AID 426;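 active = dose-dependent loss of cell ATP signal giving a full or clear fitted curve, ranked by lower potency value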; also: potency is read from the fitted curve at half-maximal effect). Particulars: qHTS. The gist of the method: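 qHTS, 1536-well; Jurkat E6-1, 5000 cells/well, complete medium; cpd 40 hr, 37 °C; CellTiter-Glo 20 min RT; luminescence. AC50 by Hill fit.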
A short description of assay [10]: Cell Viability - Hek293 (AID 427;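 active = compounds whose dose-response curve shows a full or clear partial loss of cell viability, called from curve shape rather than a numeric limit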;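 also: potency is read from the fitted curve at half-maximal effect; cells exposed to compound for 40 hours at 37 °C before reading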). Particulars: qHTS. A digest of the protocol:
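AC50 values derive from Hill-modelled concentration-response of ATP-based luminescence, normalized between DMSO-only and 100 uM tamoxifen controls. Cells were exposed in complete culture medium for 40 hr at 37 °C before detection.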

Assay [11] in a line: Cell Viability - HepG2 (AID 433; calls by dose curve;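 also: potency is read from the fitted curve at half-maximal effect; potency for ATP loss meaning cytotoxicity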). Particulars: qHTS. A digest of the protocol:
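HepG2 hepatocellular carcinoma cells (1500/well) were treated with compounds for 40 h at 37 °C in complete medium; intracellular ATP was read by CellTiter-Glo luminescence. Data were normalized to DMSO and 100 uM tamoxifen, and AC50 came from Hill fits.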

Assay [12] in a line: Cell Viability - MRC5 (AID 434; calls by dose curve;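 also: potency is read from the fitted curve at half-maximal effect; potency reflects cytotoxicity seen as loss of intracellular ATP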). As to conditions: MRC5 lung fibroblast viability, qHTS. A digest of the protocol: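 MRC5 normal human lung fibroblasts, 1500 cells/well, exposed to compound for 40 hr at 37 C. Cellular ATP was read by CellTiter-Glo luminescence; data normalized to DMSO and 100 uM tamoxifen, with AC50 from Hill fits.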
Assay [13] can be described thus: Cell Viability - SK-N-SH (AID 435; calls by dose curve;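 also: potency is read from the fitted curve at half-maximal effect; compound exposure lasted 40 h at 37 °C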). Particulars: SK-N-SH neuroblastoma cell viability qHTS. The gist of the method:
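SK-N-SH human neuroblastoma cells (1500/well) were exposed to compounds in complete medium for 40 h at 37 °C, and intracellular ATP was then measured by CellTiter-Glo luminescence. AC50 was taken from Hill fits, normalized to DMSO and 100 uM tamoxifen.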

A short description of assay [14]: Cell Viability - N2a (AID 540; active = well fitted curve in the direction sought with a large enough effect; an effect the other way counts as inactive or inconclusive;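 also: plate controls were DMSO alone for no effect and tamoxifen control for full effect; nearly all actives have a fitted effect of over 45% in size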). As to conditions: N2a mouse neuroblastoma cell viability; series mostly up to 92.2 µM. The gist of the method: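 Luminescent ATP signal (CellTiter-Glo, 20 min at room temperature) served as the viability read-out after N2a cells were treated with compounds for 40 hours at 37 °C. Concentration-response data were fitted to the Hill equation for AC50.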

Assay [15] can be described thus: Cell Viability - NIH 3T3 (AID 541; active = well fitted curve in the direction sought with a large enough effect; an effect the other way counts as inactive or inconclusive;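 also: plate controls were DMSO alone for no effect and tamoxifen positive control for full effect; nearly all actives have a fitted effect of over 25% in size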). Particulars: NIH 3T3 cell viability, qHTS; activity change, negative = cytotoxicity: at 92.2 µM (top of the series). The gist of the method:
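Luminescent ATP signal (CellTiter-Glo) served as the viability read-out after NIH 3T3 cells were exposed to compounds over a concentration range for 40 hr at 37 °C. Hill-equation modelling of concentration-response data gave AC50.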

Assay [16] in a line: Cell Viability - HUV-EC-C (AID 542; active = well fitted curve in the direction sought with a large enough effect; an effect the other way counts as inactive or inconclusive; also: % is scaled to controls: 0 for no effect and ±100 for the full control effect; nearly all actives have a fitted effect of over 35% in size). Particulars: HUV-EC-C endothelial cell viability, qHTS; series mostly up to 92.2 µM. A digest of the protocol:
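qHTS cytotoxicity: HUV-EC-C, 1000 cells/well, 5 hr settle, compound 40 hr 37 °C, CellTiter-Glo, luminescence. AC50 via Hill equation.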

Assay [17] can be described thus: Cell Viability - SH-SY5Y (AID 544; active = well fitted curve in the direction sought with a large enough effect; an effect the other way counts as inactive or inconclusive;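 also: 0% = DMSO alone and -100% = 100 µM tamoxifen; nearly all actives have a fitted effect of over 55% in size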). Particulars: SH-SY5Y neuroblastoma cell viability; series mostly up to 92.2 µM. A digest of the protocol:
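Luminescent ATP read-out (CellTiter-Glo) measures loss of viable SH-SY5Y neuroblastoma cells after 40 hr compound exposure at 37 °C. AC50 values derive from standard Hill modelling of qHTS concentration-response data.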

Assay [18] in a line: Cell Viability - Renal Proximal Tubule (AID 545; active = well fitted curve in the direction sought with a large enough effect; an effect the other way counts as inactive or inconclusive;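 also: 0% = DMSO only and -100% = 100 µM tamoxifen; nearly all actives have a fitted effect of over 40% in size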). Particulars: renal proximal tubule cells viability, primary cells of rat origin; activity change, negative = cytotoxicity: at 91.7 µM (top of the series). A digest of the protocol:
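Primary rat renal proximal tubule cells (1000/well) were treated with compounds for 40 hr at 37 °C in complete medium. Intracellular ATP was measured by CellTiter-Glo luminescence, and AC50 values came from Hill-equation fits of concentration-response data.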

“And” between values parts separate entries of the source, which are not always exact repeats. Identical values can stand only once. Values without a mark were called inactive. Results filed as inconclusive are left out. The source made the active and inactive calls. Unless noted, calls follow the shape of the dose curve; as a rule, active = well fitted curve in either direction with a large enough effect (not every such curve was filed as active); inconclusive = small, poorly fitted or top-dose-only effect, or another doubt; inactive = flat fitted curve, though single readings scatter.

As to `CC(C)NNC(=O)c1ccncc1`, the activity change, negative = inhibition in assay [1] (at 17.2 µM (top of the series)) is 5.09%; in [1] (at 38 µM (top of the series)), -0.742%; in assay [3] (at 17.2 µM (top of the series)), -0.394%; in assay [3] (at 38 µM (top of the series)), -0.596%. Also, the Potency entry in assay [2] and in assay [6] was “inactive” in each case. The outcome in assay [4] was inactive. The Potency in assay [5] is > 46 µM and > 20.6 µM.

`CCCC(C(=O)OCCN(CC)CC)(c1ccccc1)c1ccccc1`: the activity change, negative = inhibition in assay [1] (at 17.2 µM (top of the series)) is 16.9%; in assay [1] (at 38 µM (top of the series)), 20.9%. Further, the Potency result in assay [2] and in assay [6] was “inactive” throughout. Besides, the outcome in assay [4] was inactive. The Potency in [7] is > 46 µM and > 20.6 µM; in assay [5], > 46 µM and > 20.6 µM.

With `CN(C)C(=O)Oc1ccc[n+](C)c1`, the activity change, negative = inhibition in [1] (at 17.2 µM (top of the series)) was 8.22%; in assay [1] (at 38 µM (top of the series)) it was 9.9%; in [3] (at 17.2 µM (top of the series)), 4.78%; in assay [3] (at 38 µM (top of the series)) it was 12%. For the same compound, the Potency entry in assay [2] and in assay [6] was “inactive” in each case. Further, the compound was called inactive in [4]. The Potency in assay [5] was > 46 µM.

As for `CN(C)CC/C=C1\c2ccccc2COc2ccccc21`, the activity change, negative = inhibition in assay [1] (at 17.2 µM (top of the series)) was 22.2%; in [1] (at 38 µM (top of the series)), 23.8%; in assay [3] (at 17.2 µM (top of the series)), -44.9% (active). The Potency is 12.6 µM (active) and 5.01 µM (active) and 15.8 µM (active) in assay [2]; > 46 µM and > 20.6 µM in [7]; > 46 µM and > 20.6 µM in assay [5]. Also, the call in [4] was inactive. Moreover, the Potency entry in assay [6] was “inactive”.

Regarding `CCCOc1ccccc1-c1nc2n[nH]nc2c(=O)[nH]1`, the activity change, negative = inhibition in assay [1] (at 17.2 µM (top of the series)) was -18.5%; in assay [1] (at 38 µM (top of the series)) it was -7.91%; in assay [3] (at 17.2 µM (top of the series)), 14.8%; in [3] (at 38 µM (top of the series)), 2.4%. In addition, the Potency was 5.01 µM (active) and 3.98 µM (active) in assay [2]; > 46 µM and > 20.6 µM in assay [7]; > 46 µM and > 20.6 µM in assay [5]. For the same compound, the compound was called inactive in [4]. Also, the Potency result in assay [6] is “inactive”.

For `COc1cc(Cc2cnc(N)nc2N)cc(OC)c1OC`, the activity change, negative = inhibition in assay [1] (at 17.2 µM (top of the series)) was 1.37%; in [1] (at 38 µM (top of the series)), -4.63%; in assay [3] (at 17.2 µM (top of the series)) it was -13.2%; in assay [3] (at 38 µM (top of the series)), -9.42%. In addition, the Potency in assay [8], in assay [9], in [10], in assay [11], in assay [12] and in [13] was > 92 µM in each case. The compound was called inactive in [4] and in assay [14]. Moreover, the Potency result in [6], in assay [16] and in assay [17] was “inactive” each time. The activity change, negative = cytotoxicity is -10.3% in assay [15] and -5.57% in assay [18].
